Source: PubChem (National Center for Advancing Translational Sciences (NCATS))
Shown are actives, neighbours in structure and some others; about 3.2% of the full set was active somewhere.
FMDV inh: antivirals against foot and mouth disease virus; Potency, µM (highest dose often 57.9 µM), without a hit: top-dose activity change, negative = inhibition, actives largely listed as inhibitors; FMDV antiviral cell-based qHTS; AID 1159524; actives 1.2% (n = 410,000); calls by dose curve; tested in HEK293T cells; also: read-out not given here; nearly all actives have a fitted effect of over 45% in size
Vaccinia mCherry: inhibitors of vaccinia virus infection (mCherry reporter signal); Vaccinia virus mCherry reporter infection, fluorescence; Potency, µM (top dose mostly 36.5 µM), for the others: top-dose activity change, negative = inhibition, hits mostly inhibitors; actives 0.63% (n = 310,000); AID 720579; calls by dose curve; tested in A549 cells; also: nearly all actives have a fitted effect of over 35% in size
VACV Venus inh: inhibitors of vaccinia virus (Venus reporter); Vaccinia virus Venus reporter expression, fluorescence; actives 0.46% (n = 330,000); Potency, µM (doses to about 36.5 µM), inactives show at the top dose activity change, negative = inhibition, most hits filed as inhibitors; calls by dose curve; tested in A549 cells; also: nearly all actives have a fitted effect of over 30% in size
LASV entry inh: blocks Lassa virus binding to or entry into cells | Lassa virus pseudotype entry inhibition, cell reporter | Potency, µM (series often up to 37.9 µM), for the others: at the top dose activity change, negative = inhibition, usual class: inhibitors | actives 1.2% (n = 300,000); calls by dose curve; tested in HEK293 cells; also: nearly all actives have a fitted effect of over 50% in size
Marburg entry inh: Marburg virus entry inhibition; actives 1.8% (n = 300,000); Potency, µM (highest dose often 37.8 µM), for the others: at the top dose activity change, negative = inhibition, most hits filed as inhibitors; Marburg virus pseudotyped entry inhibition, cell reporter; AID 540276; calls by dose curve; tested in HEK293 cells
An asterisk follows results filed as active; [ ] = dose if it differs, or a comment. % is scaled to controls: 0 for no effect and ±100 for the full control effect; potency is read from the fitted curve at half-maximal effect.

Screening CN(C(=O)c1cnn(-c2ncc3c(n2)-c2ccccc2CCC3)c1C1CC1)C1CCOC1 (stereo not given) returned FMDV inh 27%, Vaccinia mCherry -18% and VACV Venus inh -17%.
`CCc1ccc(OC)c(S(=O)(=O)Nc2ccc(Cc3ccncc3)cc2)c1` gave FMDV inh 19%, Vaccinia mCherry inconclusive, VACV Venus inh -18%, LASV entry inh 13µM* and Marburg entry inh inconclusive.
`O=C(Nc1nccs1)c1c(O)c2c([nH]c1=O)CCCC2` gave FMDV inh 40%, Vaccinia mCherry inactive, VACV Venus inh -4%, LASV entry inh 18%[46.1 µM] and Marburg entry inh inconclusive.
For COc1cc(C)c(CN2C[C@H](Sc3ccccn3)C[C@H]2C(=O)N(C)C)cc1C the results were FMDV inh 4%, Vaccinia mCherry 0% and VACV Venus inh -10%.
For Cc1nn(C)c(C)c1CCNC(=O)Nc1cccc(Cl)c1C the results were FMDV inh 15%, Vaccinia mCherry inactive, VACV Venus inh -12% and LASV entry inh -9%[46.1 µM].
O=C(NNc1c([N+](=O)[O-])cc(C(F)(F)F)cc1[N+](=O)[O-])c1ccco1 was read as FMDV inh 32µM*.
`Cc1cccc(-c2nc3c(C#N)c[nH]n3c2NC2CCCCC2)c1` gave FMDV inh 2%, Vaccinia mCherry inconclusive, VACV Venus inh inconclusive, LASV entry inh -6%[46.1 µM] and Marburg entry inh 8%[46.1 µM].
`CCC1(C2CCN(Cc3ccc(C)s3)CC2)NC(=O)N(CC2COc3ccccc3O2)C1=O` (stereo not given) gave FMDV inh -20%, Vaccinia mCherry -22% and VACV Venus inh -18%.
Screening O=c1c(Br)c(Br)cnn1-c1ccccc1 returned FMDV inh 14µM*, Vaccinia mCherry inconclusive, VACV Venus inh inconclusive, LASV entry inh inconclusive and Marburg entry inh inconclusive.
For O=C(c1cccs1)N1CCc2c([nH]c3ccccc23)C1c1ccccn1 (stereo not given) the results were FMDV inh 0%.
`Cc1ccc(/C=C2\SC(=S)N(CCCC(=O)NC3CCCC3)C2=O)cc1` gave FMDV inh 16µM*, Vaccinia mCherry -10%, VACV Venus inh -13%, LASV entry inh 1.1µM* and Marburg entry inh inconclusive.
`CCSc1nnnn1-c1ccccc1` gave FMDV inh 0%, Vaccinia mCherry -8%[1.46 µM], VACV Venus inh -24%, LASV entry inh 2% and Marburg entry inh 4%.
For CC1=C(c2ccc(Cl)cc2)S(=O)(=O)NC1=NCCCN1CCN(c2cc(C)ccc2C)CC1 the results were FMDV inh inconclusive, Vaccinia mCherry 10µM*, VACV Venus inh 11µM*, LASV entry inh -17%[46.1 µM] and Marburg entry inh -12%[46.1 µM].
`Cc1ccnc(NC(=O)c2sc3ccccc3c2Cl)c1` gave FMDV inh inconclusive, Vaccinia mCherry -5%, VACV Venus inh -11%, LASV entry inh inconclusive and Marburg entry inh 1.6µM*.
For CC1(c2ccc3ccccc3c2)NC(=O)N(CC(=O)N2CCN(Cc3ccc(C#N)cc3)CC2)C1=O (stereo not given) the results were FMDV inh inconclusive, Vaccinia mCherry inconclusive, VACV Venus inh inconclusive, LASV entry inh inconclusive and Marburg entry inh 0.56µM*.
Cc1nc(N2CCN(Cc3ccc4c(c3)OCO4)CC2)c2cc(-c3ccccc3)sc2n1 was read as FMDV inh -12%, Vaccinia mCherry inconclusive, VACV Venus inh -17%, LASV entry inh -10%[46.1 µM] and Marburg entry inh 7.9µM*.
For CN1/C(=C\C(=O)COc2ccc3c(c2)OCO3)C(C)(C)c2ccccc21 the results were FMDV inh 25µM*, Vaccinia mCherry -23%, VACV Venus inh -4%, LASV entry inh -18% and Marburg entry inh -1%.
Screening O=C(NCc1ccc(Cl)cc1)c1ccc2c(=O)n(CC3CCCO3)c(=S)[nH]c2c1 (stereo not given) returned FMDV inh 18µM*, Vaccinia mCherry -15%, VACV Venus inh -2%, LASV entry inh inconclusive and Marburg entry inh 8%[46.1 µM].
Screening CC(C)n1nc(C(=O)OCn2nnc3ccccc3c2=O)c2ccccc2c1=O returned FMDV inh -14%, Vaccinia mCherry -10%, VACV Venus inh 7%, LASV entry inh 9% and Marburg entry inh 21%.
For Cc1nc2cc(OC(=O)N(C)Cc3cccc(-c4ccncc4)c3)ccc2s1 the results were FMDV inh 28µM*, Vaccinia mCherry 12% and VACV Venus inh -17%.
For Cc1[nH]c2ccccc2c1C(=O)NS(=O)(=O)Nc1ccc(F)cc1 the results were FMDV inh -19%, Vaccinia mCherry -8%, VACV Venus inh 13%, LASV entry inh 28%[46.1 µM] and Marburg entry inh 6%[46.1 µM].
Screening O=C1NC(=O)N(c2ccc(Cl)cc2)C(=O)/C1=C\c1ccc(Sc2nc3ccccc3[nH]2)o1 returned FMDV inh -15%, Vaccinia mCherry 105%, VACV Venus inh 402%, LASV entry inh inconclusive and Marburg entry inh inconclusive.
